Assay outcomes as filed in PubChem BioAssay.
An excerpt weighted towards active compounds, which were near 6.1% of everything screened.
D1 ag: Allosteric Agonists of the Human D1 Dopamine Receptor: qHTS | HEK293 T-REx D1 cells, calcium flux, agonist mode | activation, % at 2 µM | 360,000 compounds, 1% hits; in the data active = activation above about 30%; also: 0% is about no effect
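Agonism was scored from calcium flux recorded over 180 s (1 read/s) after pintool compound addition, following a 10-cycle baseline. Cells were inducible force-coupled HEK293 TREx D1, plated overnight at 30 C and loaded with no-wash calcium dye.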
DRD3 agonist: qHTS of D3 Dopamine Receptor Agonist: qHTS; D3R DiscoveRx beta-arrestin cells, luminescence, 90 min; max activation, %; 410,000 compounds, 0.58% hits; AID 652048, 2013; D(3) dopamine receptor (Homo sapiens), P35462; in the data active = max activation above about 30%; also: 0% is about no effect
Target sequence (P35462 whole entry, looked up): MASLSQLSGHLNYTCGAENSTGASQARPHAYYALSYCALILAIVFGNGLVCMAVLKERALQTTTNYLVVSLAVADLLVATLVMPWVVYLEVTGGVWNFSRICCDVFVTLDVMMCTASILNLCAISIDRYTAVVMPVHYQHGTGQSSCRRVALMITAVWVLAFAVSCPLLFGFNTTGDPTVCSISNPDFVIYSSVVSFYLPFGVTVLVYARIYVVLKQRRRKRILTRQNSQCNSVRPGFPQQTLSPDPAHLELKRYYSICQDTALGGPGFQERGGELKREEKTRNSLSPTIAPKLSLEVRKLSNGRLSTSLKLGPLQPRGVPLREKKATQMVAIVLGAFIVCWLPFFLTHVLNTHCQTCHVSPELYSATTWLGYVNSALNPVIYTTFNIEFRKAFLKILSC
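Agonist mode: compounds and dopamine controls were applied to plated cells for 90 min at 37 degrees C after an overnight attachment at 1500 cells/well. Luminescent read-out followed 30 - 60 minutes at room temperature with DiscoveRx detection reagent.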
DRD3 antagonist: qHTS of D3 Dopamine Receptor Antagonist: qHTS | 360,000 compounds, 2.5% hits | max response, negative = inhibition, % | AID 652054, 2013 | D3R cells, DiscoveRx beta-arrestin luminescence, antagonist mode; stronger effect = lower value; in the data active = max response below about -50%; also: % is scaled to controls: 0 for no effect and ±100 for the full control effect
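Cells expressing the human receptor were seeded at 1500 cells/well, incubated overnight at 37 degrees C in 5% CO2, then exposed to library compounds with dopamine controls for 90 minutes at 37 degrees C before luminescent detection.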
D1 potentiator: Potentiators of Human D1 Dopamine Receptor: qHTS | potentiation, % at 10 µM | HEK293 TREx D1 cells, calcium flux, dopamine EC20 potentiation | D(1A) dopamine receptor (Homo sapiens), P21728 | 360,000 compounds, 0.036% hits | AID 504651, 2011; in the data active = potentiation above about 30%; also: 0% is about no effect
D1 antagonist: Antagonist of Human D 1 Dopamine Receptor: qHTS | HEK293 TREx D1 cells, calcium flux, dopamine EC80; stronger effect = lower value | activity change, negative = inhibition, % at 10 µM | D(1A) dopamine receptor (Homo sapiens), P21728 | 360,000 compounds, 3.2% hits | AID 504652, 2011; in the data active = activity change below about -30%; also: % is scaled to controls: 0 for no effect and ±100 for the full control effect
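Inducible Hek293 Trex D1 cells (tetracycline, overnight, 30 C). Calcium dye 30–90 min RT. Antagonist mode: EC80 dopamine added after 180 s compound read.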
Numbers without * were called inactive; ? = inconclusive; · = not tested or not shown.

SMILES | D1 ag | DRD3 agonist | DRD3 antagonist | D1 potentiator | D1 antagonist
Cc1ccc(/C=C/C(=O)c2ccc([N+](=O)[O-])o2)cc1 | 2.2 | -16.1 | -62.4* | -1.7 | -14.6
C[C@H](NC(=O)[C@H]1N2C(=O)c3ccccc3C2SC1(C)C)C(=O)N1CCC[C@H]1C(=O)O (stereo partly specified) | 1.0 | 7.6 | 14.8 | 0.0 | 2.4
CCC(=O)N1CCc2cc(S(=O)(=O)CCC(=O)Nc3cc(Cl)ccc3OC)ccc21 | -2.4 | -8.3 | · | 1.8 | -7.6
CC(C)C1N(C(=O)CN2CCCC2)CCN1S(=O)(=O)c1ccccc1 (stereo unspecified) | 4.6 | -4.5 | 0.6 | -11.6 | -45.4*
Cc1noc(C)c1C(=O)OCC(=O)c1cc(C)n(Cc2ccccc2Cl)c1C | 6.0 | -1.8 | -4.5 | -11.7 | -37.5*
C#CCOCCOCCOCCNc1nc(N2CCN(C(=O)CCCCCCCCCCNC(=O)[C@H](CCCCN)n3cc(C)nn3)CC2)nc(N2CCN(C(=O)CCCCCCCCCCNC(=O)[C@H](CCCN=C(N)N)n3cc(C[C@@H](C)CC)nn3)CC2)n1 | 3.5 | -20.9 | ? | -4.7 | -15.5
CN1CCN(S(=O)(=O)c2ccc(NC(=O)Nc3cccc(Cl)c3)cc2)CC1 | 10.8 | -1.9 | 16.3 | -9.4 | -47.5*
CC1(Cc2cccc(C#N)c2)C(=O)Nc2c(Cl)cccc21 (stereo unspecified) | · | 48.2* | -11.6 | · | ·
COc1cccc2c(=O)cn[nH]c12 | 0.8 | -2.1 | 0.9 | -7.0 | -52.3*
CCc1ccc(NC(=O)CCNS(=O)(=O)c2cccc3nonc23)cc1 | 0.8 | -16.1 | -63.3* | -1.2 | -29.1
O=C1C2ON(c3ccccc3)C(c3cccnc3)C2C(=O)N1c1ccc(Cl)c(Cl)c1 (stereo unspecified) | 3.0 | 46.9* | 30.5 | -9.1 | -20.0
O=c1cc(CN2CCN(S(=O)(=O)c3ccccc3)CC2)nc2sc(-c3ccccc3Cl)nn12 | -0.3 | 5.5 | · | 2.5 | 1.1
Cc1cc(Cl)ccc1NC(=O)CCCn1nc(C)c2c(C)n(-c3ccccc3)nc2c1=O | -1.5 | 8.3 | · | 1.9 | -31.6*
Cc1ccc(-n2ncc3c(NCCCN4CCOCC4)ncnc32)cc1C | -4.0 | -20.2 | · | -0.4 | -4.5
COc1ccc(-n2c(C)nc3cc(C(=O)NC4CCCC4)ccc32)cc1 | 0.3 | -9.1 | · | -0.1 | 3.0
O=C(c1ccc2c(c1)N(Cc1ccc(F)cc1)C(=O)c1ccccc1S2(=O)=O)N1CCN(Cc2ccccc2)CC1 | 7.3 | -9.2 | · | 0.7 | -5.5
COc1ccccc1NC(=O)c1sc2ncn(Cc3ccccc3Cl)c(=O)c2c1C | 0.6 | 0.9 | · | -6.5 | -2.5
CCn1cc(CN2CCC(C(=O)Nc3cccc(-c4cscn4)c3)CC2)cn1 | 2.1 | -21.7 | 0.0 | 1.1 | -0.2
Cc1ccc(CNC(=O)c2ccc3c(=O)c(O)c(-c4ccc(C)cc4)[nH]c3c2)cc1 | 8.1 | -29.3 | 0.0 | -7.8 | -40.6*
CCOC(=O)N1CCC(NS(=O)(=O)c2cc3c(cc2Br)CCN3C(=O)CC)CC1 | · | -2.7 | -7.8 | · | ·
CC1(C(=O)Nc2ccc3c(c2)OCO3)CCN1C(=O)Cc1cccs1 (stereo unspecified) | · | -28.0 | -101.5* | · | ·
COc1ccc(N(Cc2ccccc2)C(=O)CSc2nnc(Cn3nnc4ccccc43)o2)cc1 | 4.4 | -2.0 | -6.2 | 3.2 | 10.5
CCCn1c(=O)c2sccc2n2c(CCCC(=O)N3CCN(c4ccccc4)CC3)nnc12 | 2.8 | 1.6 | · | 1.2 | -16.1
COc1ccc(-c2noc(CSc3nnc(Cc4ccccc4)n3-c3ccc(F)cc3)n2)cc1 | 17.2 | 3.3 | · | 4.7 | 1.7
CC(C)c1ccc2oc(-c3cc(NC(=O)c4cccnc4)ccc3Cl)nc2c1 | 5.8 | 6.9 | · | 0.2 | -2.2
SMILES | D1 ag | DRD3 agonist | DRD3 antagonist | D1 potentiator | D1 antagonist
CNC(=O)c1c(NC(=O)c2ccc(S(=O)(=O)N3CC(C)OC(C)C3)cc2)sc2c1CCN(C(C)C)C2 (stereo unspecified) | 6.0 | -5.8 | -25.6 | -5.3 | 12.8
COc1ccccc1CCc1nnc(CCC(=O)NCC[C@@H]2C[C@@H]3C=C[C@H]2C3)o1 | -0.1 | 2.5 | -61.7* | 1.5 | 6.9
COc1cc2c(cc1OC)C(c1ccc(O)cc1)NCC2 (stereo unspecified) | 5.8 | -1.1 | 6.8 | 6.5 | -2.7
O=C(Nc1nc2c(s1)CCCC2)C1CCCN1C(=O)c1cccs1 (stereo unspecified) | 0.0 | -4.7 | -52.7* | 1.1 | 10.0
Cc1n[nH]c(C)c1N1C(=O)c2cccc3c(N4CCCCCC4)ccc(c23)C1=O | 280.5* | 5.8 | 40.6 | 4.3 | -0.1
O=C(NCCN1CCCC1)c1ccc(Br)cc1 | 0.8 | -33.0 | -76.8* | 31.4* | 4.9
CN(C)CCN(C)Cc1ccccc1Sc1cccc2ccccc12 | 51.2* | -24.3 | ? | -15.4 | -36.3*
CC1(C(=O)Nc2ccc3c(c2)OCCO3)CCN1C(=O)C1(c2ccc(Cl)cc2)CCC1 (stereo unspecified) | · | 72.5* | 21.9 | · | ·
CC1CCC(NC(=O)C2(C)Cc3ccccc3C(=O)N2Cc2ccc(Cl)cc2)CC1 (stereo unspecified) | -0.3 | -6.7 | · | -0.9 | -52.3*
Cc1cc(C)c(C(=O)N2CCCC(N3CCN(c4cccc(C(F)(F)F)c4)CC3)C2)o1 (stereo unspecified) | 5.5 | -4.7 | -54.4* | -4.1 | -24.6
O=C(Nc1ccccc1N1CCOCC1)C1=NN(c2ccccc2)C(=O)CC1 | 1.2 | -3.9 | -51.7* | 2.1 | -12.4
COc1ccccc1CNC(=O)c1ccc(C)c(-n2cnc3cccnc32)c1 | -1.1 | 3.0 | · | -1.4 | -15.7
Cn1ncc(Br)c1C(=O)Nc1c(F)c(F)cc(F)c1F | 0.5 | 4.0 | 8.0 | -8.6 | -3.6
Cc1c(NC(=O)c2ccc(F)cc2)c(=O)n(-c2ccccc2)n1C | 6.4 | 3.7 | -15.8 | · | 4.2
O=C(CC1C(=O)NCCN1Cc1c(F)cccc1Cl)NCCCN1CCCC1=O (stereo unspecified) | 0.6 | 11.7 | 13.7 | 1.6 | -38.8*
CC(=O)Nc1ccc(OCC(O)Cn2cnc3ccccc32)cc1 (stereo unspecified) | 2.2 | -2.1 | -20.1 | -3.6 | -11.5
COc1ccc(-c2nc(CN3CCN(C(=O)c4ccco4)CC3)c(C)o2)c(F)c1 | 4.8 | 34.7* | 20.3 | -3.5 | -22.6
CC(C)(C)C(=O)N1CCN(c2ccc(NC(=O)c3ccc4c(c3)OCCO4)cc2)CC1 | 4.8 | 9.6 | 8.9 | -4.4 | -30.3*
Fc1ccc(CN2CCCN(C(=S)Nc3ccc(F)cc3)CC2)cc1 | 8.9 | -14.1 | -58.8* | -2.4 | -6.2
O=C(NC(CO)C(O)c1ccc([N+](=O)[O-])cc1)C(Cl)Cl (stereo unspecified) | 1.2 | -22.6 | 0.0 | -11.7 | -80.8*
CN(Cc1ccccc1)C(=O)c1ccc(CSc2nc3cccnc3n2Cc2ccccc2)cc1 | 18.6 | 3.3 | · | -2.5 | 1.7
CCc1ccc2oc(C(=O)NCc3ccncc3)c(C)c2c1 | -0.5 | 0.4 | 30.3 | -4.0 | 0.1
CCCN(CCC)S(=O)(=O)c1ccc(C(=O)N2CCn3c4c(c5cc(C)ccc53)CCCC42)cc1 (stereo unspecified) | -0.4 | -10.2 | · | -3.0 | 2.3
